Activity calls are given as the source filed them. How the calls were made is not given here.
Each compound was assayed against Pantothenate synthetase (Mycobacterium tuberculosis (strain ATCC 25618 / H37Rv)) (UniProt P9WIL5) (assay: Coupled enzyme confirmation of inhibitors against recombinant Mtb PanC (AID 375;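 further: 0% = full reaction with vehicle and 100% = no enzyme background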)). Settings: coupled enzyme assay; at 10 µM, stronger effect = higher value.
Chain of Pantothenate synthetase (Mycobacterium tuberculosis (strain ATCC 25618 / H37Rv)) (P9WIL5 whole entry, looked up): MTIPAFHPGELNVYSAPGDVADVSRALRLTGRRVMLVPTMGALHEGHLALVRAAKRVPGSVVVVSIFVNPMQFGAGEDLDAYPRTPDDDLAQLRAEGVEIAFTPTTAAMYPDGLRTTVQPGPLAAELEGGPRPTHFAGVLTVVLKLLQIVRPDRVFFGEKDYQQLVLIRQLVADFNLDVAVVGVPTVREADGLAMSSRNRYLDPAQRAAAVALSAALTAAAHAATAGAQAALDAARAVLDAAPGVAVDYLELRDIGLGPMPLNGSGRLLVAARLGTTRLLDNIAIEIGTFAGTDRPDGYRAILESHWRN

Row | Structure (SMILES) | inhibition
1 | CCOC(=O)C1CCCn2c1nc1sc3c(c1c2=O)CCCC3 (stereo not given) | 0% (inactive)
2 | Cc1ccc(-c2nn3c(C)nnc3s2)cc1N | 0% (inactive)
3 | O=C(CSc1ncccn1)NCc1ccccc1 | 0% (inactive)
4 | CCOc1ccc(OCC)c(NC(=O)C2CCN(c3ncccn3)CC2)c1 | 0% (inactive)
5 | O=C(NCC1CCCCN1)c1cc(OCC(F)(F)F)ccc1OCC(F)(F)F (stereo not given) | 3% (inactive)
6 | CCOC(=O)c1cnc(SC2CC(=O)N(c3ccc(OC)c(OC)c3)C2=O)nc1N (stereo not given) | 0% (inactive)
7 | COCCn1c(Sc2nc(C)cs2)nc2c1c(=O)[nH]c(=O)n2C | 0% (inactive)
8 | CCC(Sc1ncccc1C(=O)O)C(=O)N1CCCC1 (stereo not given) | 0% (inactive)
9 | CC1CCCCC1NC(=O)CN1CCN(Cc2ccccc2Cl)C1=O (stereo not given) | 0% (inactive)
10 | CCOC(=O)CN1CC23C=CC(O2)C(C(=O)NC2CCCC2)C3C1=O (stereo not given) | 3% (inactive)
11 | O=C(CN1CCSCC1)N1CCc2[nH]c3ccc(Br)cc3c2C1 | 0% (inactive)
12 | CCN(CC)C(=O)CN(c1cc(Cl)ccc1OC)S(C)(=O)=O | 0% (inactive)
13 | CN1C(=O)CSc2ccc(NC(=O)N3CCN(c4ccccn4)CC3)cc21 | 8% (inactive)
14 | COc1ccc(Cl)cc1S(=O)(=O)N1CCN(c2ccc(F)cc2)CC1 | 0% (inactive)
15 | CCCSCCCNC(=O)Cn1cc2c(n1)CCC(C)C2 (stereo not given) | 2% (inactive)
16 | CC(C)(C)OC(=O)N1CCCC1C(=O)N1CCc2ccccc21 (stereo not given) | 0% (inactive)
17 | Cc1ccccc1Cn1ccc(NC(=O)c2onc(C)c2Cl)n1 | 0% (inactive)
18 | CCCC1CCC(C(=O)Nn2c(C)nc3ccccc3c2=O)CC1 (stereo not given) | 8% (inactive)
19 | Cc1ccc2nc(-c3ccc(S(=O)(=O)N4CCOCC4)cc3)cn2c1 | 0% (inactive)
20 | Cc1cc(NS(=O)(=O)c2ccc(Nc3nc(-c4sc(N)nc4C)cs3)cc2)no1 | 4% (inactive)

Row | Structure (SMILES) | inhibition
21 | O=C(Nc1cccc(Cl)c1)N1CCN(Cc2ccccc2)CC1 | 5% (inactive)
22 | O=C(O)c1ccc2c(c1)N(Cc1ccccc1F)C(=O)c1ccccc1S2=O (stereo not given) | 0% (inactive)
23 | Nc1cc(=O)[nH]c(SCC(=O)Nc2ccc(Br)cc2)n1 | 2% (inactive)
24 | O=C(NCc1cccs1)C1CCCN(c2ncccn2)C1 (stereo not given) | 0% (inactive)
25 | Cc1nc2ccc(NC(=O)N3CCSCC3)cc2s1 | 1% (inactive)
26 | CCN1CCCC1CNCc1ccc(Cl)cc1Cl (stereo not given) | 0% (inactive)
27 | C=CCn1c(SCc2ccc3nonc3c2)nnc1-c1cccs1 | 7% (inactive)
28 | CN(C)S(=O)(=O)c1ccc(/C(O)=C2/C(=O)C(=O)N(CCN3CCCCC3)C2c2cccnc2)cc1 (stereo not given) | 0% (inactive)
29 | CCOC(=O)c1[nH]c2ccc(OC)cc2c1NC(=O)CCN1CCC(C)CC1 | 0% (inactive)
30 | Cc1nn(S(=O)(=O)N2CCCCC2)c(C)c1Br | 0% (inactive)
31 | N#Cc1ccc(CSc2nnc(-c3cnccn3)o2)cc1 | 5% (inactive)
32 | Cc1csc(NC(=O)CSc2nnc(Cc3cccn3C)n2-c2ccc(F)cc2)n1 | 0% (inactive)
33 | CC(C)Oc1ccc2c(=O)c(-c3ccccc3)coc2c1 | 4% (inactive)
34 | COc1ccc(CCN2C(=O)CCC2(C)C(=O)NCc2cccnc2)cc1OC (stereo not given) | 0% (inactive)
35 | COc1ccc(C(=O)Nc2ccc(S(=O)(=O)Nc3nccnc3OC)cc2)cc1OC | 0% (inactive)
36 | Cn1nc(C(C)(C)C)cc1C(=O)NCc1ccc(N2CCCC2=O)cc1 | 0% (inactive)
37 | N#CCC(=O)N1CCn2c1nc1ccccc12 | 0% (inactive)
38 | Fc1cc(F)c(F)c(SCCc2ccncc2)c1F | 0% (inactive)
39 | CCCC(=O)O[C@]1(C(=O)CCl)[C@@H](C)C[C@H]2[C@@H]3CCC4=CC(=O)C=C[C@]4(C)[C@@]3(F)C(=O)C[C@@]21C | 0% (inactive)
40 | Clc1ccccc1-c1nnc2sc(-c3ccccn3)nn12 | 0% (inactive)
